The record followed here is PubChem BioAssay.

Structures are written as SMILES. The source made the active and inactive calls.

One experiment addresses Albumin (Bos taurus) (UniProt P02769). As to the kind of experiment: compounds binding labelled BSA control protein – biochemical, small-molecule microarray, Alexa647 label, 635/667 nm fluorescence, artefact control for SMM control protein annotation, profiling panel (AID 1118).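 Also: score merges 667 nm emission intensity and signal-to-noise per printed compound spot.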 Particulars: BSA-A647 binding, fluorescence 635 nm, higher = more signal.
Experiment [1] can be described thus: probe aXIP binding to arrayed compounds – biochemical, NeuroSMM set, 635/667 nm fluorescence, primary screen (AID 1119).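 Also: probe is the protein aXip251-270 applied at 1 µg/mL to compound-printed slides; binding of probe to printed compounds measured as 667 nm fluorescence plus signal to noise.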 Particulars: small-molecule microarray, higher = more signal, called active from +8 up or from −8 down.
Experiment [2] can be described thus: probe aNOTCH3 binding on compound microarray – biochemical, small-molecule microarray, 635/667 nm fluorescence, primary screen (AID 1120).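 Also: probe is a biotin-tagged antibody raised against NOTCH3 rather than NOTCH3 protein; score merges spot fluorescence near 667 nm with spot signal to noise.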 The note with it: higher = more signal.
The nature of experiment [3]: probe aNOTCH2 binding on compound microarray – biochemical, small-molecule microarray, 635/667 nm fluorescence, primary screen (AID 1121).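 Also: score merges feature fluorescence read at 667 nm with its signal to noise.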 The note with it: higher = more signal.
In experiment [4] the target is Carbonic anhydrase 2 (Homo sapiens) (UniProt P00918). As to the kind of experiment: compounds binding carbonic anhydrase 2 – biochemical, small-molecule microarray, Alexa647-labelled CAII, profiling panel (AID 1122). The note with it: CAII-A647 binding fluorescence, higher = more signal.
The nature of experiment [5]: COS7 lysate on small-molecule microarray, probe aHis, 635 nm (AID 1123).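 Also: z-score combines 667nm fluorescence intensity with signal-to-noise per printed compound spot.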 Particulars: COS7 cell lysate, fluorescence, higher = more signal.
Experiment [6] in a line: probe aLAP1 signal on lysate-treated microarray – cell lysate, small-molecule microarray, COS7 lysate, primary screen (AID 1124).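 Also: lysate comes from COS7 cells expressing LAP1 and is applied at 0.3 µg/mL; score merges spot fluorescence near 667 nm with signal-to-noise over triplicate slides.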 The note with it: probe aLAP1, fluorescence, higher = more signal.
The subject of a further experiment is Sam68 (KHDRBS1). As to the kind of experiment: compounds binding KHDRBS1 protein – biochemical, small-molecule microarray, 635 nm fluorescence, primary screen (AID 1125).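 Also: score merges 667 nm channel intensity with signal to noise over triplicate slides.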 The note with it: higher = more signal.
For experiment [7], the system named is Chordin-like protein 2 (CHRDL2). As to the kind of experiment: compounds binding chordin-like 2 – biochemical, small-molecule microarray, 635 nm fluorescence, primary screen (AID 1126).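 Also: printed compound slides probed with Chrdl2 protein at 4 µg/mL for 1 h at 4 C; score merges 667 nm emission intensity with signal to noise over three replicate slides.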 The note with it: fluorescence 635 nm, higher = more signal.
The target in experiment [8] is Concanavalin-A (Canavalia ensiformis) (UniProt P02866). As to the kind of experiment: compounds binding concanavalin A lectin – biochemical, small-molecule microarray, Alexa647 label, 635 nm, artefact control for SMM control protein annotation, primary screen (AID 1127).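 Also: z combines 667 nm emission intensity with signal-to-noise across three replicate slides.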 The note with it: ConA-A647 binding fluorescence, higher = more signal.
Experiment [9] can be described thus: compounds binding Alexa647 anti-His antibody – biochemical, small-molecule microarray, 635 nm fluorescence, artefact control for SMM control protein annotation, primary screen (AID 1128).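 Also: score merges feature fluorescence with signal-to-noise for each printed compound spot.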 Particulars: higher = more signal.
Experiment [10] has as its system Human papillomavirus type 1a E7 protein (residues 1-88). As to the kind of experiment: HPV1a E7 small-molecule binders, primary screen, biochemical, small-molecule microarray, residues 1-88, 635 nm (AID 1129). Particulars: small-molecule microarray binding, fluorescence 635 nm; higher = more signal.
Experiment [11] deals with Focal adhesion kinase 1 (Homo sapiens) (UniProt Q05397). As to the kind of experiment: PTK2 protein binding on printed compound slides – biochemical, small-molecule microarray, 635/667 nm fluorescence, BSA, DTT, primary screen (AID 1130).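 Also: composite of spot emission at 667 nm and signal to noise over triplicate slides.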 The note with it: 635 nm fluorescence, higher = more signal.
For experiment [12], the system named is Fibrinogen (Alexa647-labelled). As to the kind of experiment: Alexa647-fibrinogen binding to printed small molecules – biochemical, small-molecule microarray, 635/667 nm fluorescence, artefact control for SMM control-protein annotation, profiling panel (AID 1131).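 Also: z-score merges 667 nm fluorescence with per-spot signal-to-noise over triplicate slides.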 The note with it: fibrinogen-A647 binding fluorescence, higher = more signal.
Experiment [13] has as its target Follistatin (Homo sapiens) (UniProt P19883). As to the kind of experiment: FST protein binding to printed compounds – biochemical, small-molecule microarray, 635/667 nm fluorescence, primary screen (AID 1132). Particulars: 635 nm fluorescence, higher = more signal.
In experiment [14] the target is Fibroblast growth factor 2 (Homo sapiens) (UniProt P09038). As to the kind of experiment: basic fibroblast growth factor binding to printed compounds – biochemical, small-molecule microarray, 635/667 nm fluorescence, primary screen (AID 1133). Particulars: FGF2, fluorescence 635/667, higher = more signal.
A short description of experiment [15]: JC-1 mitochondrial potential readout, lung cancer cells – cell-based, A549, JC-1 fluorescence, basal, 24 h, 100 nL, profiling panel (AID 1138).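 Also: A549 lung adenocarcinoma cells under basal conditions with no added stimulus; test concentration not given here.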 The note with it: higher = more signal.
In another experiment the test system is Lefty1. As to the kind of experiment: Lefty1 protein binding to printed compounds – biochemical, small-molecule microarray, 635/667 nm fluorescence, primary screen (AID 1139). The note with it: fluorescence 635/667, higher = more signal.
Experiment [16] deals with wheat germ agglutinin (Triticum aestivum), Alexa647-labelled. As to the kind of experiment: Alexa647-WGA lectin binding to printed small molecules – biochemical, small-molecule microarray, 635/667 nm fluorescence, artefact control for SMM control-protein annotation, profiling panel (AID 1140).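 Also: score merges 667 nm feature emission with signal to noise over triplicate slides.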 Particulars: WGA-A647 binding, 635 nm fluorescence, higher = more signal.
Experiment [17] has as its target Luciferin 4-monooxygenase (Photinus pyralis) (UniProt P08659). As to the kind of experiment: inhibition of purified Photinus pyralis luciferase – biochemical, luminescence, purified enzyme, 2006 set, primary screen (AID 1141).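 Also: cell-free assay with purified firefly luciferase at 100 ng per well in PBS; test concentration not given here.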 The note with it: purified firefly luciferase, SteadyGlo luminescence, 30 min; higher = more signal, called active from +8 up or from −8 down.

Chain of Concanavalin-A (Canavalia ensiformis) (P02866 whole entry, looked up): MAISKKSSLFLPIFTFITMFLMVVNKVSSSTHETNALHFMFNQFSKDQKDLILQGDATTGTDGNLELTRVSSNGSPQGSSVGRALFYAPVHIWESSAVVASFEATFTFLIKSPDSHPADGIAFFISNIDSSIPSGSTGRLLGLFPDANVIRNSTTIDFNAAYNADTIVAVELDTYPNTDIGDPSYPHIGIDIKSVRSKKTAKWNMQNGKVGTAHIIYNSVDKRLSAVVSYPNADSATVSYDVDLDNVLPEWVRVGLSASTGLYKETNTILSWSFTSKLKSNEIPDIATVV
Chain of Fibroblast growth factor 2 (Homo sapiens) (P09038 whole entry, looked up): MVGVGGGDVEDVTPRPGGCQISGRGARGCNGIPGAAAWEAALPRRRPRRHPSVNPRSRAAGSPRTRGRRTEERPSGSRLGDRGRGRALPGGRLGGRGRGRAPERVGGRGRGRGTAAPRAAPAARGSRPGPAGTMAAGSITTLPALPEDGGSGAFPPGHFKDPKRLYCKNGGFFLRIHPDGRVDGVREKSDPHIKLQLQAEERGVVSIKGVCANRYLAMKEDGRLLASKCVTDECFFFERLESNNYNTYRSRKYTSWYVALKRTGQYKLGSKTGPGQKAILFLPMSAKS
Chain of Focal adhesion kinase 1 (Homo sapiens) (Q05397 whole entry, looked up): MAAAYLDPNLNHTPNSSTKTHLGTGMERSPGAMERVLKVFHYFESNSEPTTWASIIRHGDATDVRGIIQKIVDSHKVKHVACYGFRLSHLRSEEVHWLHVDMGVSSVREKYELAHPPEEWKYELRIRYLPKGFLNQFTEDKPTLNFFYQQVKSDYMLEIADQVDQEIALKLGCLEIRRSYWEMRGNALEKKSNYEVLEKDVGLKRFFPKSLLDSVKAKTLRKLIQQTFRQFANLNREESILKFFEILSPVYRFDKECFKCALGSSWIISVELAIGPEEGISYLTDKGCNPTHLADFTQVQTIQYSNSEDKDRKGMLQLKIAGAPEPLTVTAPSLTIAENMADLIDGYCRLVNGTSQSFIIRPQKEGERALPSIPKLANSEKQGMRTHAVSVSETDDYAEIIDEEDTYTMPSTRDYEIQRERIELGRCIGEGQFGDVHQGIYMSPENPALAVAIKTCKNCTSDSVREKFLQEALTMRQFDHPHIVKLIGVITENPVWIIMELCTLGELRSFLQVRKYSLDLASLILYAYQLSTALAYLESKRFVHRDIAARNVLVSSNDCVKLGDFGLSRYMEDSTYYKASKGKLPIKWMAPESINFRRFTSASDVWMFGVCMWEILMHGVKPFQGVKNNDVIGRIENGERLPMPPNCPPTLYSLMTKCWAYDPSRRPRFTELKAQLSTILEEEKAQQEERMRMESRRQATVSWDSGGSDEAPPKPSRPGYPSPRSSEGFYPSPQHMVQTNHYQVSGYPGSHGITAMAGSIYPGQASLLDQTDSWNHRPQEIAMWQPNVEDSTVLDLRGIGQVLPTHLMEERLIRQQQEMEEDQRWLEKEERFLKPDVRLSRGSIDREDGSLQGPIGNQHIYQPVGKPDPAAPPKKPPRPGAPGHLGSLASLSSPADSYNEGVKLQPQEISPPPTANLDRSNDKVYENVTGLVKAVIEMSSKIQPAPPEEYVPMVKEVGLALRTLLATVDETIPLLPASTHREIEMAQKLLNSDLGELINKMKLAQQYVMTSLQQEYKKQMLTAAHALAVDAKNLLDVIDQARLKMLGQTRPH
Chain of Follistatin (Homo sapiens) (P19883 whole entry, looked up): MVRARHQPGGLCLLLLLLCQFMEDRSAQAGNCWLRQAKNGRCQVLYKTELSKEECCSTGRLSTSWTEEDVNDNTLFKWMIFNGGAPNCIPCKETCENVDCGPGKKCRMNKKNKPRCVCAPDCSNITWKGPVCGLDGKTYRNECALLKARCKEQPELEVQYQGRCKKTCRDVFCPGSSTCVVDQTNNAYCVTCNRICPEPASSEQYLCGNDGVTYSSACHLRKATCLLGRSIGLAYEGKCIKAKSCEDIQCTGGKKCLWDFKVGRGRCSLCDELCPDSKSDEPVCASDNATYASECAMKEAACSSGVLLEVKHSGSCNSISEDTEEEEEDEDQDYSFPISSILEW
Chain of Luciferin 4-monooxygenase (Photinus pyralis) (P08659 whole entry, looked up): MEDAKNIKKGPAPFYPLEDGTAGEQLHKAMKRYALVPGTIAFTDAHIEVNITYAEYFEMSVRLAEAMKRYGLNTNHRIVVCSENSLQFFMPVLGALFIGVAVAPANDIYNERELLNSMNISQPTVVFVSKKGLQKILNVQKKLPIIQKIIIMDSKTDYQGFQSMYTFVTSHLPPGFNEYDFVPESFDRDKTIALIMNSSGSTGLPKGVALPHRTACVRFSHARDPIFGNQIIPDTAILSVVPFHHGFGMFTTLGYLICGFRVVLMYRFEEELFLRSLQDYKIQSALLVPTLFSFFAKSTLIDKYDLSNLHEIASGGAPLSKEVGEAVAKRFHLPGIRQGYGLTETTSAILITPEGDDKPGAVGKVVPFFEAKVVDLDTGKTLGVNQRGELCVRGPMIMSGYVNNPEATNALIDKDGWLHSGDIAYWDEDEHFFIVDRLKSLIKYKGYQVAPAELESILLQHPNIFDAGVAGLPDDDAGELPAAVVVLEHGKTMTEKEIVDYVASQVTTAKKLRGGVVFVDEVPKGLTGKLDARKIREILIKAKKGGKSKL
Chain of Albumin (Bos taurus) (P02769 whole entry, looked up): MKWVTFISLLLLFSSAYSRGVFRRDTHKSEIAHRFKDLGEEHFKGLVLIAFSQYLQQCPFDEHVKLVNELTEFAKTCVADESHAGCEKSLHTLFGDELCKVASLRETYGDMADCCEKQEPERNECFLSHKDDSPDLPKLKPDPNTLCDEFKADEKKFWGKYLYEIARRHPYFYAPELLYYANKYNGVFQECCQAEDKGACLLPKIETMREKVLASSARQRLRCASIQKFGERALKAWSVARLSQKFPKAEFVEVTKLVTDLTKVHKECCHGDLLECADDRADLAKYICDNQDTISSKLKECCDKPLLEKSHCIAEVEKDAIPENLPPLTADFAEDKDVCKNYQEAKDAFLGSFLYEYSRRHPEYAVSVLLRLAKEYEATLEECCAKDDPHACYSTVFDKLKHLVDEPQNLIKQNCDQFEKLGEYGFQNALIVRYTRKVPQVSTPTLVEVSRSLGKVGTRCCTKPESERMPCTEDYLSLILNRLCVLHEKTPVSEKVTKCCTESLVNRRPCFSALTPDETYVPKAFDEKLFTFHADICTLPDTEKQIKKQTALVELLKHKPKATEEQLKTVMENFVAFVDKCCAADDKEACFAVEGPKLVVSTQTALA

Take `COC(=O)[C@@]1(Cc2ccc(OC)cc2)[C@H]2c3cc(C(=O)N4CCCC4)n(Cc4c(-c5ccccc5)noc4C)c3C[C@H]2CN1C(=O)c1ccccc1`: the composite z-score stood at 0.634 with Albumin (Bos taurus); 0.576 in [2]; 0.251 in experiment [3]; 0.446 in [4]; 3.24 in experiment [5]; 0.214 in experiment [6]. The composite z-score was 1.35 in the experiment with Sam68 (KHDRBS1); -0.748 in experiment [7]; 0.978 in [8]; 1.45 in [9]; 1.27 in experiment [10]; 0.372 in experiment [11]. Besides, the composite z-score in experiment [12] was 0.695; in [13], 0.699; in experiment [14] it was -0.298; in the experiment with Lefty1, 0.0669; in experiment [16], 0.539. Also, the composite Z-score in experiment [1] is 0.216 (inactive). Further, the results for the z-score in [15] and in experiment [17] were -0.608 and 2.05 (inactive), respectively.
Take `COc1cc(CO)cc(I)c1O[C@H]1C=C(C(=O)NCCO)C[C@@H](NCc2ccc(F)cc2)[C@@H]1O`: the composite z-score is -1.03 in the experiment with Albumin (Bos taurus); -0.118 in experiment [2]; -0.148 in experiment [3]; 0.223 in experiment [4]; 0.369 in experiment [5]; 0.205 in experiment [6]. Besides, the composite z-score with Sam68 (KHDRBS1) was 0.352; in experiment [7] it was 0.306; in [8], 0.0901; in experiment [9] it was -1; in [10], 0.822; in [11], -0.123. The composite z-score in experiment [12] worked out at 0.619; in experiment [13] it was 0.951; in experiment [14], 1.03; in the experiment on Lefty1 it was 1.01; in experiment [16], 0.518. Moreover, the composite Z-score in experiment [1] is 0.328 (inactive). For the same compound, the figures for the z-score in [15] and in [17] were 1.18 and -0.0701 (inactive), respectively.
For `CC(C)OC(=O)C=C1C[C@@H](c2ccc(C(F)(F)F)cc2)O[C@@H](c2ccc(C(F)(F)F)cc2)O1`, the composite z-score was 0.856 with Albumin (Bos taurus); -0.102 in experiment [2]; -0.128 in experiment [3]; 0.717 in [4]; 2.61 in experiment [5]; 0.35 in experiment [6]. Moreover, the composite z-score with Sam68 (KHDRBS1) is 0.886; in experiment [7], -0.782; in experiment [8], 1.09; in experiment [9], 0.751; in [10] it was 1.25; in [11], 1.04. In addition, the composite z-score in [12] is 0.907; in [13], -0.0691; in experiment [14] it was -0.46; in the experiment with Lefty1 it was -0.0747; in [16] it was 1.21. In addition, in experiment [1], the composite Z-score is -0.451 (inactive). For the same compound, the z-score in experiment [15] is -0.0127; in experiment [17] it was -0.478 (inactive).
`CCOC(=O)C1=CC[C@@H](c2ccc(OCc3ccccc3)c(OC)c2)N(S(=O)(=O)c2ccc(C)cc2)[C@H]1c1ccc(SC)cc1`: the composite z-score with Albumin (Bos taurus) was 0.783; in [2], 0.386; in experiment [3], 0.202; in experiment [4], 0.625; in [5], 2.53; in [6] it was 0.157. The composite z-score was determined as 1.31 in the experiment on Sam68 (KHDRBS1); 0.525 in [7]; 0.806 in [8]; 1.44 in experiment [9]; 1.24 in [10]; 0.398 in experiment [11]. Further, the composite z-score worked out at 0.715 in experiment [12]; 0.761 in [13]; 0.159 in experiment [14]; 0.542 in the experiment on Lefty1; 0.71 in experiment [16]. The composite Z-score in experiment [1] was 0.207 (inactive). Moreover, the z-score in [15] is -0.219; in experiment [17], 0.107 (inactive).
With `COc1ccc(NC(=O)O[C@H]2[C@H](OC(=O)Nc3ccccc3)[C@@H](OC(=O)Nc3ccccc3)[C@@H](OC)O[C@@H]2CO)cc1`, the composite z-score was 0.137 with Albumin (Bos taurus); -0.0003 in experiment [2]; -0.0878 in [3]; 0.761 in [4]; 2.8 in experiment [5]; 0.624 in [6]. The composite z-score in the experiment on Sam68 (KHDRBS1) turned out to be 1.29; in [7] it was 0.402; in experiment [8] it was 1.13; in experiment [9] it was 1.77; in [10], 1.21; in experiment [11] it was 0.634. Moreover, the composite z-score in experiment [12] came out at 0.825; in experiment [13], 1.34; in experiment [14] it was 1.72; in the experiment with Lefty1, 0.512; in experiment [16] it was 0.626. Further, the composite Z-score in experiment [1] is -0.275 (inactive). Besides, the z-score in experiment [15] was -0.506; in [17], 0.0551 (inactive).
